55 molecules from PubChem BioAssay AID463173 (ICCB-Longwood Screening Facility, Harvard Medical School, 2010) can be followed below.

Each structure is given as a SMILES string. Hit rate of the full screen: of about 52,000 compounds, about 4,300 (8.3%) were called active. This is one part of a sample in which actives are shown more often than they occur. A number with no mark means an inactive call. Rule as the data show it: active = survival mostly below about 52% (no sharp cut-off); inactive = mostly above about 56%.

The test relates to DeltatarO mutant. The test can be described thus: growth inhibition of S. aureus wild type versus tarO mutant, primary screen, teichoic acid synthesis inhibitors, RN4220, OD600 (AID 463173). The settings on record: OD600, 18 h, active compounds read low, screened at 18.75 µg/mL (by protocol).
In the case of `CC(C)CN(c1ccccc1)S(=O)(=O)c1nnc(NC(=O)C2CCCCC2)s1`, the survival is 51%.

As for `CCCN(c1ccc(C(C)C)cc1)S(=O)(=O)c1ccc2c(c1)oc(=O)n2CC(=O)OCC`, the survival was 73%. Take `CC(C)c1ccc(CNC(=O)c2ccc(N3CCCC3)c(NC(=O)NCc3ccccc3)c2)cc1`: the survival was 73%. The value for `CCOc1ccccc1-c1nc(C(N)=O)c2c(n1)n(-c1ccc3c(c1)OCO3)c(=O)n2C` was 79%. The value for `COc1ccccc1CNC(=O)C(=O)NCC(c1cccs1)S(=O)(=O)c1ccc(F)cc1` (stereo not given) was 80%; that for `COC(=O)c1cc(-c2ccc(Cl)cc2)c2c(=O)[nH]c(=O)n(C)c2n1` was 92%. With `COc1ccc(C2C=C(c3ccccc3)Nc3nc(NC(=O)c4ccc(C)cc4)nn32)cc1` (stereo not given), the survival was 44% (active).

Turning to `Cc1ccc(-n2cnc3cc(C(=O)NCc4ccccc4Cl)ccc32)c(C)c1`, the survival was 37% (active). The value for `Cc1nc2nc(SCC(=O)NCCc3ccc(Cl)cc3)nn2c(C)c1Cc1c(F)cccc1Cl` was 0% (active); that for `COc1ccc(N2CCN(C(=O)c3noc4c3CCCCC4)CC2)cc1` was 72%; that for `CCN(c1ccccc1)S(=O)(=O)c1ccc(NC(=O)c2nc(SC)ncc2Cl)cc1` was 55%. The value for `CC(C)CC(=O)Nc1cccc(-c2nc3ccccc3[nH]2)c1` was 68%; that for `CC(C)c1ccc(NS(=O)(=O)c2cc(Br)cc3c2N(C(=O)C2CC2)CC3)cc1` was 56%. In the case of `COc1ccc(C(=O)NC(c2ccc(Cl)cc2)c2cc(Cl)c3cccnc3c2O)cc1` (stereo not given) it was 88%; in that of `CN1CCN(C(CNC(=O)C(=O)Nc2cccc(Cl)c2)c2ccc3c(c2)OCO3)CC1` (stereo not given), 86%. In the case of `Fc1ccccc1Cc1cn2cc(-c3ccc(Cl)cc3)nc2s1`, the survival is 66%. The value for `CCS(=O)(=O)N1CCc2cc(C(=O)Nc3cc(OC)c(Cl)cc3OC)ccc21` was 43% (active); that for `CCOC(=O)c1sc2cccc(F)c2c1S(=O)(=O)Nc1ccccc1F` was 99%. `CC1CCCN(S(=O)(=O)c2cc(C(=O)NCCc3ccccc3)n(C)c2)C1` (stereo not given): the survival was 73%. The value for `Cc1ccc2nc(-c3ccc(C)o3)c(Nc3ccc4c(c3)OCCO4)n2c1` was 72%; that for `CCC(=O)OCCN1C(=O)c2ccccc2C1=O` was 91%. The value for `CCCCc1c(C)nc2c(-c3ccc(OC)cc3)c(C)[nH]n2c1=O` was 7% (active). In the case of `Cc1cc(Cl)ccc1NC(=O)CCn1nc(C)c2c(C)n(-c3ccccc3)nc2c1=O` it was 72%; in that of `Cc1cc2nc(-c3ccc(OCc4ccccc4)cc3)cc(C(F)(F)F)n2n1`, 79%; in that of `Cc1ccc([C@H]2Nc3ccc(S(=O)(=O)Nc4cccc(Cl)c4C)cc3[C@H]3C=CC[C@H]32)cc1`, 50%. Consider `COc1ccccc1CNC(=O)c1ccc2c(c1)N(Cc1cccc(C)c1)C(=O)c1ccccc1S2(=O)=O`, for which the survival was 87%. `Cc1cc(C)nc(NC(=O)C(c2ccccc2)c2ccccc2)n1`: the survival was 115%. The value for `CCOC(=O)c1sc(NC(=O)C(C)Oc2ccc(OC)cc2)c(C(=O)OCC)c1C` (stereo not given) was 73%; that for `COc1cc(/C=C/c2nc(C#N)c(N3CCCCCC3)o2)cc(OC)c1OC` was 85%; that for `CCCOC(=O)c1cccc(Nc2nc(CCC)cc(=O)[nH]2)c1` was 10% (active).

As for `Cc1ccc(NC(c2cccc(Cl)c2)c2nnc(-c3ccccc3)o2)cc1F` (stereo not given), the survival was 99%. The value for `COc1ccc(Nc2ncc(C(=O)Nc3cc(Cl)c(OC)cc3OC)c3ccccc23)cc1` was 72%; that for `COc1ccc(NS(=O)(=O)c2ccc(-c3cnc(C4CC4)o3)cc2)cc1Cl` was 124%; that for `COc1ccc(Cl)c(Cn2c(NCCN)nc3c2c(=O)n(C)c(=O)n3C)c1` was 56% (active). As for `CCOc1ccc(NC(=O)CCc2c(C)nc3cc(-c4ccccc4OC)nn3c2C)cc1`, the survival is 53% (active). Consider `Cc1ccc([N+](=O)[O-])c(Oc2ncnc3c2oc2ccccc23)c1`, for which the survival was 101%.

For the molecule `COc1ccc(NC(=O)CSc2nc3ccccc3n2Cc2cccc(OC)c2)cc1`, the survival is 134%.

Regarding `CCOc1ccc(C(=O)OCc2cc(=O)n3nc(C4CC4)sc3n2)cc1`, the survival is 80%.

With `CCc1ccc(CNC(=O)CCn2nc(C)c3c(C)n(-c4ccccc4)nc3c2=O)cc1`, the survival is 55%. As to `O=C(NCCCO)C(=O)NCC(c1ccc2c(c1)OCO2)N1CCOCC1` (stereo not given), the survival is 37% (active).

For the molecule `O=C(O)C(=Cc1ccc(-c2cccc(C(F)(F)F)c2)o1)C(=O)O`, the survival was 65%.

In the case of `O=C(Nc1nnc(S(=O)(=O)N2CCOCC2)s1)c1ccc(F)cc1`, the survival was 78%. As for `CCOC(=O)c1ccc(NC(=O)CC2C(=O)OCCN2CC)cc1` (stereo not given), the survival is 61%.

As for `Cc1ccc2oc(C(=O)Nc3ccc(S(=O)(=O)N(C)Cc4ccccc4)cc3)cc(=O)c2c1`, the survival was 50%.

Regarding `Cc1ccc(S(=O)(=O)NCCSc2nnnn2-c2ccccc2)cc1`, the survival was 71%. In the case of `Cc1ccc(-c2nnn(CC(=O)N(Cc3ccccc3)C(C(=O)NC3CCCC3)c3ccco3)n2)cc1` (stereo not given) it was 64%; in that of `CCOc1ccc(NC(=O)C(NS(=O)(=O)c2ccc3c(c2)CCN3C(C)=O)C(C)C)cc1` (stereo not given), 124%. In the case of `Cc1cccc(N2CCN(C(=O)c3ccc4c(Cl)c5c(nc4c3)CCCC5)CC2)c1C`, the survival was 93%. The value for `O=C(NCCc1ccccc1)c1ccc2c(c1)N(Cc1ccc(F)cc1Cl)C(=O)CS2` was 55% (active); that for `CC1CCc2[nH]nc(C(=O)O)c2C1` (stereo not given) was 93%; that for `CCC1=Nc2cc(C(=O)NCc3ccc(C)cc3)ccc2Sc2ccc(C)cc21` was 78%. The value for `O=C(Cn1ccn(-c2ccc(F)cc2)c(=O)c1=O)Nc1ccccc1C(F)(F)F` was 50%; that for `CC(=O)Nc1nonc1-c1nnc(SCC(=O)Nc2cccc(F)c2)n1-c1ccccc1` was 19% (active). The value for `Cc1cc(O)c(C(c2ccccc2Cl)N2CCCCC2)c(=O)n1Cc1ccco1` (stereo not given) was 76%.

As for `CCc1ccc(NC(=O)Cn2nc(SC)c(S(=O)(=O)c3ccc(OC)cc3)c2N)cc1`, the survival is 118%.
